# Screening results from PubChem BioAssay.
# CD11b adhes enh = increases human CD11b/CD18 adhesion to fibrinogen; K562 CD11b/CD18 adhesion to fibrinogen, ATPlite luminescence; P05107+P11215; hit rate 0.07% among 93,000; activation, % at 10 µM;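 active = 10 µM primary screen giving 50% or more activity, confirmed by 40% or more on retest at that dose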
# CYP2C9 activ = CYP2C9 (human) activation; recombinant CYP2C9, luciferin-H conversion, luminescence; hits give high values; factor 1 = untreated enzyme, 0 = blocked; activation factor at 5 µM; hit rate 1.4% among 96,000; AID 1024;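 active = activation factor of 2 or more for CYP2C9 at a 5 µM dose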;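 note: 0 = sulfaphenazole-blocked wells and 1 = vehicle-only wells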
# Target sequence (P11712 whole entry, looked up): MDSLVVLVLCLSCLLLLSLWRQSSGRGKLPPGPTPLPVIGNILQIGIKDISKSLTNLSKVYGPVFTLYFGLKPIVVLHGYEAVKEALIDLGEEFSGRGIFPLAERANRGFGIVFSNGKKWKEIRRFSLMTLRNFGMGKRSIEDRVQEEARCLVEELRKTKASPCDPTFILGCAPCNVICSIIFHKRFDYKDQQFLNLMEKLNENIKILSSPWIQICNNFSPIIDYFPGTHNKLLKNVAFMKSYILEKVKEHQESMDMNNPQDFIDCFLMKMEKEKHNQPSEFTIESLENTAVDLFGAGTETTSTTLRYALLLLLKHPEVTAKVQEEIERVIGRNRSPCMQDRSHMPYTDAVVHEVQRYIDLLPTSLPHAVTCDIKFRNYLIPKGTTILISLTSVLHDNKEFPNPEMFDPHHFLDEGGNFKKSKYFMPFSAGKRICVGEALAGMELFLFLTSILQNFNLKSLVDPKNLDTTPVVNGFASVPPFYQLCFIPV
# CYP2C9 inh = human CYP2C9 inhibition. P11712. CYP2C9 Supersomes, luciferin-H conversion, luminescence. inhibition, % at 5 µM. hit rate 20% among 96,000. AID 777;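 active = blocking of liver enzyme CYP2C9 beyond about 50% at 5 µM, limit read from the data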
# CD11b adhes inh = CD11b/CD18-fibrinogen binding inhibition; P05107+P11215; K562 CD11b/CD18 adhesion to fibrinogen, ATPlite luminescence; Mn2+ added to activate the integrin; inhibition, % at 10 µM; hit rate 0.54% among 93,000;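 active = primary inhibition of 50% or more at 10 µM, then 40% or more on retest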
# CYP2C19 act = increases human CYP2C19 enzyme activity | recombinant CYP2C19, luciferin-H EGE luminescence; hits give high values; 0 = fully inhibited enzyme, 1 = untreated enzyme | activation factor at 5 µM | 96,000 tested, under 10 active;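 active = activation factor of at least 2 at 5 µM in the primary screen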;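 note: 0 = wells with 2.5 mM tranylcypromine and 1 = vehicle-only wells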
# CYP2C19 inhib = inhibitors of human CYP2C19. P33261. CYP2C19 Supersomes, luciferin-H EGE luminescence, 30 min. inhibition, % at 5 µM. hit rate 21% among 96,000. AID 778;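 active = CYP2C19 inhibition above a set limit at 5 µM in the primary screen, cut at about 50% in these data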;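 note: plate controls were negative control wells for no effect and 2.5 mM tranylcypromine positive control for full effect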
# An asterisk follows results filed as active; . = no result given. A selection: hits, their analogues and other compounds. The true share with any hit is near 28%.
SMILES,CD11b adhes enh,CYP2C9 activ,CYP2C9 inh,CD11b adhes inh,CYP2C19 act,CYP2C19 inhib
Cn1c(=O)c2c(nc(N3CCCCCC3)n2CC(O)COc2ccccc2)n(C)c1=O (configuration not stated),.,0.7,28,.,0.9,7
O=C(Cn1cnc2ccccc2c1=O)N1CCN(Cc2ccccc2)CC1,2,1,3,-16,1.1,-5
CC(C)CNC(=O)CSc1nnc(-c2ccccn2)n1Cc1ccccc1,-1,0.3,72*,-10,0.2,80*
CC(Sc1nncn1C)C(=O)Nc1nnc(C(C)C)s1 (configuration not stated),-1,1.1,-6,-1,1.1,-8
CC(C)(C)c1ccc(-c2nnc(SCCN3C(=O)c4ccccc4C3=O)o2)cc1,5,0.2,84*,-24,0.2,78*
O=C(CN(Cc1ccccc1)S(=O)(=O)c1ccccc1)N/N=C/c1ccccc1[N+](=O)[O-],1,0.3,65*,-12,0.6,42
Cc1c(C)n(C(=O)CSc2nccn2C)c2ccccc12,-2,1.2,-16,-11,0.2,79*
O=c1c2[nH]c3ccc(F)cc3c2ncn1CCCN1CCOCC1,6,1,2,2,0.9,10
COc1nc(C)nc2c1sc(=S)n2C,-3,0.9,13,-5,0.8,15
CCSCCc1nnc(NC(=O)Nc2cccc(C(F)(F)F)c2)s1,-6,.,.,102,.,.
O=C(COC(=O)c1cccnc1SCC(=O)NCc1ccccc1)NCc1ccccc1,-1,0.6,39,-1,0.3,68*
CC12CC(NC(=O)N1c1cccc(C(=O)NCc3ccc4c(c3)OCO4)c1)c1cc(Cl)ccc1O2 (configuration not stated),0,0.2,79*,-12,0.4,59*
c1ccc(Cc2nnc3sc(Nc4ccccc4)nn23)cc1,-2,1,-1,-10,1,-4
COc1ccccc1N1CCN(Cc2ccsc2)CC1,4,0.9,9,-18,0.6,40
CC1(C)N=C(/C=N/O)CN1O,0,1.1,-14,-2,1.1,-14
CC(C)c1cc(C(=O)NNC(=S)NCc2ccco2)c(O)c(C(C)C)c1,-10,.,.,104,.,.
c1cc(CNc2ccc3c(c2)OCCO3)ccn1,2,0.4,62*,-20,0.3,73*
COc1ccc(OC)c(NC(=O)CSc2nnc(CNC(=O)c3ccco3)o2)c1,-2,0.7,26,4,0.9,9
O=C(Oc1ccc(Cl)c2cccnc12)c1ccco1,-5,0.8,24,1,0.5,53*
O=C(CCCc1nc(-c2ccccc2)no1)N1CCOCC1,1,1.1,-11,2,0.6,37
COCC(C)n1c(SCC(=O)NCCC2=CCCCC2)nc2ccccc2c1=O (configuration not stated),-1,0.1,87*,4,0.2,84*
Cc1ccc(-n2nc(C)c3c2OC(N)=C(C#N)C3c2ccccc2F)cc1 (configuration not stated),.,0.6,44,.,1.1,-7
O=C(NCc1ccncc1)Nc1cccc(Cl)c1,-3,0.2,81*,2,0.1,90*
CC(=O)Nc1cccc(NC(=O)CSc2nc(C)c(C)c(C)c2C#N)c1,1,0.8,19,0,0.3,67*
CCN(CC)c1ccc(C(=O)Nc2cccc(F)c2)cc1,2,0.9,7,19,0.4,64*
SMILES,CD11b adhes enh,CYP2C9 activ,CYP2C9 inh,CD11b adhes inh,CYP2C19 act,CYP2C19 inhib
COc1ccc(N(CC(=O)NCc2ccccc2)S(=O)(=O)c2c(C)nn(C)c2C)cc1,0,0.7,30,-12,0.2,85*
O=C(c1cc(-c2cccs2)on1)N1CCN(c2ccccc2)CC1,2,0.3,72*,7,0.4,63*
COc1ccccc1NC(=O)c1ccc(NS(=O)(=O)c2c(C)noc2C)cc1,-2,1.4,-44,-12,1,4
COC(=O)C(C)N(C(=O)c1ccc(C(=O)c2ccccc2)cc1)c1c(C)cccc1C (configuration not stated),-2,0,98*,-2,0.1,94*
COc1cc(C)c(Cl)cc1S(=O)(=O)NCc1ccncc1,-9,0.5,50*,84*,0,98*
Cc1cccc(/C=N/NC(=O)c2cc(-c3cccnc3)nc3c2c(C)nn3-c2ccccc2)c1,57,.,.,14,.,.
CN(C)S(=O)(=O)N1CCN(c2cc(Cl)ccc2Cl)CC1,4,0.3,68*,3,0.1,91*
Cc1cccc(/C=N\NC(=O)c2sccc2-n2cccc2)c1,.,0.9,12,.,0.6,44
O=c1c2ccccc2c2ccccc2c(=O)n1Cc1ccco1,1,0.3,73*,6,0.2,81*
COc1ccc(NC(=S)NC(NC(=O)c2ccc(Cl)cc2Cl)C(Cl)(Cl)Cl)c([N+](=O)[O-])c1 (configuration not stated),-3,0,98*,83*,0,96*
O=C(Nc1nc(-c2cccs2)cs1)c1cccc(S(=O)(=O)N2CCCCC2)c1,0,0.2,84*,16,0.5,51*
CN(c1ccccc1)S(=O)(=O)c1cccc(C(=O)N2CCN(c3ccccn3)CC2)c1,-1,0.1,88*,-5,0.2,79*
COc1cccc(OCCCN2CCN(S(=O)(=O)c3ccc(NC(C)=O)cc3)CC2)c1,-3,0.2,80*,6,0.1,86*
COc1ccc(CNc2ccc3c(c2)ncn3-c2ccccc2OC)cc1,.,0.5,54*,.,0.5,52*
COc1ccc(CSc2nnnn2C)cc1F,-4,1,-3,30,0.3,72*
CC(C)(C)NC(=O)Cn1c(SCC(=O)NCc2cccs2)nc2ccccc21,-1,0.7,35,4,0.7,32
C(#CCN1CCOCC1)COCCCOC(c1ccccc1)c1ccccc1,-3,0.3,70*,-4,0.4,59*
C=CCNC(=O)c1onc(CSc2ccc(OC)cc2)c1C(=O)O,.,0.5,52*,.,1,-3
C/C(=N/NC(=O)c1sc(=S)n(C)c1C)c1ccccc1,-1,.,.,3,.,.
Cc1ccc([N+](=O)[O-])cc1N/C=C/C(=O)c1ccco1,1,0.5,51*,-4,0.8,17
Cc1sc2nc(CN(C(=O)c3cccs3)C3CCCC3)[nH]c(=O)c2c1C,-1,0.3,74*,4,0.9,12
